# Assay results as given in PubChem BioAssay.
# “And” between values parts separate entries of the source, which are not always exact repeats. Equal entries are not always repeated. The source made the active and inactive calls. Unless noted, no stated cut-off is given here; in the data, active means inhibition above about 80%; inactive means the rest.
# How the values were obtained:
# [1] = P. berghei load reduction in hepatocytes – cell-based, HepG2, luciferase luminescence, HepG2 viability, primary screen (AID 624349; in the data active means parasite load remaining mostly below about 12%, no sharp cut-off; inactive means mostly above about 10%;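 further: 100% = mean of DMSO negative control wells on the same plate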); details: P. berghei liver stage in HepG2, luciferase luminescence, concentration not given here; parasite load remaining: stronger effect = lower value; viability: measured here: HepG2 viability without parasites
# [2] = test system: Aerobactin synthetase IucA (Klebsiella pneumoniae); experiment: inhibition of K. pneumoniae IucA enzyme – biochemical, Tocris library, absorbance (AID 1345561; call rule not given here;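 further: 100% = enzyme without compound and 0% = no enzyme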); details: purified IucA enzyme assay, absorbance (OD) read-out; stronger effect = lower value;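 tested at 8 µM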
# [3] = viability loss with induced miR-34 in A549 – imaging, A549 dox-inducible miR-34, nuclei and caspase counts, primary screen (AID 1347080;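 active means compounds whose cell count with miR-34 switched on is under 0.7 times the count with it off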); details: A549 miR-34 inducible, Hoechst nuclei count, 48 h
# [4] = MELAS cybrid and Rieske KO viability enhancers – cell-based, MELAS cybrids, Rieske KO mouse fibroblasts, CellTiter-Glo, primary screen (AID 1508586;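 active means mean z-score across replicates of 1.96 or higher in either the MELAS or the Rieske mutant cell line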;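 further: z relative to plate mean and SD of compound and empty wells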); details: low glucose
# [5] = galactose survival enhancers in mitochondrial complex I cybrids – cell-based, galactose medium, ATP luminescence, primary screen (AID 1645843;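 active means z-score of at least 1.8 in each of two replicates, scored against plate mean and spread of sample wells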;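 further: positive z means more ATP and so rescue of galactose-driven cybrid death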); details: complex I mutant cybrid cells, 72 h, stronger effect = higher value
# [6] = growth inhibition, single agent or in combination, cell-based, chromothripsis tumors, cisplatin or BGB combos (AID 1671449); details: LFS_MB_P medulloblastoma cells;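 further: cells exposed for 96 hours; 0% = vehicle DMSO and 100% = killing by high DMSO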
# [7] = growth inhibition, single agent and combos, cell-based, chromothripsis tumors, cisplatin or BGB combos (AID 1671450); details: HDN33 neuroblastoma cells, stronger effect = higher value;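 further: cells exposed to compound for four days; 0% = vehicle DMSO and 100% = cell killing by high DMSO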
# [8] = growth inhibition, single agents and combos, ICB984, cell-based, cisplatin or BGB combos, synergistic combos for chromothripsis tumors (AID 1671451; call rule not given here;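 further: cells exposed for 96 hours before readout; 0% = vehicle DMSO and 100% = killing by high DMSO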); details: ICB984 medulloblastoma cells, drug combinations, stronger effect = higher value
# [9] = growth inhibition, single agents and combos, LFS_MB_1R, cell-based, cisplatin or BGB combos, synergistic combos for chromothripsis tumors (AID 1671452); details: LFS_MB_1R medulloblastoma cells, stronger effect = higher value;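 further: cells exposed for 96 hours before readout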
# [10] = growth inhibition, single agents and combos, HTB85, cell-based, BGB or cisplatin IC20 combos, synergistic combos for chromothripsis tumors (AID 1671453); details: HTB85 osteosarcoma cells, drug combinations, stronger effect = higher value;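 further: cells exposed for 96 hours before readout; 0% = vehicle DMSO and 100% = high DMSO killing control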
# [11] = measured here: combination with BGB IC40, at 0.05 µM
smiles,measurement,setting,value
O=C(NC(NC(=S)Nc1ccc(F)c([N+](=O)[O-])c1)C(Cl)(Cl)Cl)C(c1ccccc1)c1ccccc1 (centres undefined),parasite load remaining,[1],37.9% (inactive)
same,viability,[1],150%
same,remaining activity,[2],80.1% (inactive)
same,fold change,"[3]; stronger effect = lower value, cell number ratio, induced over uninduced",0.886 (inactive) and 0.916 (inactive)
same,fold change,[3]; measured here: relative caspase fold change +Dox/-Dox,0.378 and 1.21
same,cell count,"[3]; measured here: total cells with miR-34 induction, stronger effect = lower value",1760 and 1260
same,cell count,[3]; measured here: total cells without miR-34 induction,1990 and 1380
same,z-score,"[4]; MELAS cybrid survival, CellTiter-Glo 48 h, stronger effect = higher value",-0.482 (inactive)
same,z-score,"[4]; Rieske KO mouse fibroblast survival, CellTiter-Glo 72 h",-0.549
same,z-score,[5],-0.7 (inactive)
same,inhibition,"[6]; at 0.5 µM, stronger effect = higher value",-14.4% (inactive) and -15.8% (inactive)
same,inhibition,"[6]; measured here: combination with BGB IC20, at 0.005 µM",-15.1% and -22%
same,inhibition,"[6]; measured here: combination with BGB IC40, at 0.005 µM",-12.9% and -23.4%
same,inhibition,[6]; [11],-2.89% and -34.1%
same,inhibition,"[6]; measured here: combination with cisplatin, at 0.5 µM, stronger effect = higher value",-21.5% and -41.9%
same,inhibition,"[6]; measured here: combination with cisplatin, at 5 µM, stronger effect = higher value",-21.2% and -42.7%
same,inhibition,"[7]; BGB combo, at 5 µM",-9.61% and -16%
same,inhibition,[7]; at 0.5 µM,-0.93% (inactive) and -12% (inactive)
same,inhibition,"[7]; cisplatin combo, at 5 µM",-12.1% and -4.83%
same,inhibition,"[7]; measured here: with BGB IC20 combination, at 0.5 µM",-8.76% and -21.5%
same,inhibition,"[7]; measured here: with cisplatin IC20 combination, at 0.5 µM",2.56% and -5.96%
same,inhibition,"[7]; single agent, at 5 µM",4.16% and -9.08%
same,inhibition,"[8]; BGB IC20 combo, at 0.005 µM",7.62% and 15.2%
same,inhibition,"[8]; BGB IC40 combo, at 0.005 µM",-20.7% and 11.9%
same,inhibition,"[8]; BGB IC40 combo, at 0.05 µM",35.5% and -11.2%
same,inhibition,[8]; at 0.5 µM,-22.3% (inactive) and -17.8% (inactive)
same,inhibition,"[8]; cisplatin combo, at 0.05 µM",33.7% and -15.2%
same,inhibition,"[8]; cisplatin combo, at 0.5 µM",-13.4% and -3.51%
same,inhibition,"[8]; cisplatin combo, at 5 µM",-12.5% and -33.8%
same,inhibition,"[8]; measured here: 5 uM single agent, at 5 µM",-8.95% and -2.73%
same,inhibition,[9]; at 0.5 µM,4.09% (inactive) and -12.4% (inactive)
same,inhibition,[9]; [11],-23.4% and -14.6%
same,inhibition,"[9]; measured here: combination with cisplatin, at 0.5 µM",-13.7% and -10.4%
same,inhibition,"[9]; measured here: combination with cisplatin, at 5 µM",30.6% and -30.6%
same,inhibition,[10]; at 0.5 µM,8.95% (inactive) and 0.41% (inactive)
same,inhibition,"[10]; measured here: with BGB IC20, at 0.5 µM",16.1% and 0.127%
same,inhibition,"[10]; measured here: with BGB IC20, at 5 µM",2.8% and -10.9%
same,inhibition,"[10]; measured here: with cisplatin IC20, at 0.5 µM",1.41% and -9.26%
same,inhibition,"[10]; measured here: with cisplatin IC20, at 5 µM",2.01% and -34.1%
